Data: the supplement of paper PMC3334620
Over roughly 33,000 sequences, “E-score (-0.5 to 0.5)” has its median near -0.017; the highest 2% begin near 0.3. Shown is part of a subset that was picked to be rich in the highest values.

biological target: T1, Sut1 (UniProt P53032); test: PBM E-score (8-mer binding enrichment) (E-score (-0.5 to 0.5)); higher = stronger / more preferred TF binding; settings: protein concentration: 200 nM; construct: GST-full length
T1 sequence: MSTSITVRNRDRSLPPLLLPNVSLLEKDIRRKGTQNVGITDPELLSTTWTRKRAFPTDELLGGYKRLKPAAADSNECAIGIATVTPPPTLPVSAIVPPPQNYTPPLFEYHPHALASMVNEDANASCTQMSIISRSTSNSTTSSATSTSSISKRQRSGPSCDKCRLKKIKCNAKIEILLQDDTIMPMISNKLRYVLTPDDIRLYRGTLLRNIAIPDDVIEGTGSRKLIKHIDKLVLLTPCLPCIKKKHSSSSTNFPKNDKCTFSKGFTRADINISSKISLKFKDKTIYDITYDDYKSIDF
Description: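 Universal 'all 10-mer' protein binding microarrays (Agilent AMADID 015681) probed with GST-tagged S. cerevisiae TFs (full-length or DBD) made by in vitro transcription/translation (PURExpress), about 100-200 nM. Bound TF was detected with fluorescent anti-GST. Each ungapped 8-mer (which stands for itself and its reverse complement) is scored by the PBM enrichment score (E-score), a modified Wilcoxon-Mann-Whitney statistic from -0.5 to +0.5, computed with the Universal PBM Analysis Suite. Scale: above 0.35 generally sequence-specific binding.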

Sequence	PBM E-score
ACCAGCTG	-0.203
CAGGAGTA	-0.157
ATCCGTCC	-0.0115
CGTTGACC	-0.224
CCTTCGCA	-0.178
AGCCCGGG	0.0766
ATCAGATG	-0.0902
AGTGTAGC	-0.123
GGAGTATA	0.311
CACAAATA	0.13
ATCAATTC	0.135
TACCGGTA	0.0972
GACGCTAC	-0.101
ACAGCAAA	0.127
AGGCCATC	-0.149
AACTAAAA	0.31
GGTCGGAC	0.259
AGTTAAGA	0.0414
TGTCGGAA	0.218
CTTTCCGA	0.226
ATCGGATA	0.288
AAGGGTCT	-0.114
ACGCGGAC	0.302
GAGAAGGC	-0.0615
CTCCGCCA	0.171

Sequence	PBM E-score
CCCTCAAA	-0.0431
ATACCGGA	0.326
AACTCACT	-0.151
GGCTCCCC	-0.226
ATATGAGG	-0.0891
CGCTGTGA	-0.225
AACCCCTC	-0.198
GCGGAGCA	0.152
GGCGATGA	-0.143
CTACTATC	0.312
AAATTCCC	-0.245
GAAGCGAC	-0.0313
ATTATTTA	0.347
AGCCTACT	-0.134
TACGGAGA	0.32
TTTGAAAA	0.31
CGTCCGTA	0.0823
CTCCTAAG	-0.111
CGGTGTCC	0.0917
AGTTTTAT	0.211
GATTCGCA	0.113
AACTCGCT	0.0435
ACCGGTAA	-0.0335
AAGGAGTA	0.0607
AGTCCGCA	0.441

Sequence	PBM E-score
AGCTGGCA	-0.241
ATAAGTCC	0.317
TACAAATA	0.303
CCCCATAA	-0.104
CTTCTCTC	-0.0216
CAGTATTA	0.0764
AAAAAATA	0.242
AGGCTGAC	-0.245
CTCAGGAC	-0.127
GGCCCGGA	0.305
CGGTCTAG	-0.0195
AGACGAGG	-0.182
CTCCGACC	0.391
GACGCAGC	-0.199
TGGACTAA	-0.104
AGGACTGC	-0.334
ACTACAAG	0.0409
ATTTTCGC	0.0665
AACACCGG	0.301
AGGGGCCC	-0.217
ATTCCCTA	0.11
TCGGAGCA	0.3
GCCGAGCA	-0.305
AGAATGCA	0.0147
CTCGGAAA	0.19

Sequence	PBM E-score
CATTCCGG	0.194
CCGGAGAA	0.397
GGTCCAAA	-0.168
TCTAGCCA	-0.0636
CGCTCAGC	-0.105
AATCGGAA	0.38
CTCAGCGA	-0.204
GATTTCAA	0.147
AGGAGAGA	-0.0542
GTCCGGGA	0.413
CTGATTTC	0.0415
GCTCCGTA	0.291
CAATCTCC	0.312
AGGACTAC	-0.118
ACCTCGGC	0.0761
CTAATTTA	0.175
TAAAATTA	0.34
CCGCGGAA	0.253
AACTAATA	0.324
ATCCGACA	0.0788
CGGGCCCA	-0.109
CGCTGCGA	-0.153
CTCCGATC	0.38
CGGGAGAG	-0.0788
AAGTCCTC	0.0867

Sequence	PBM E-score
CGATCGGA	0.246
ACGGAGAA	0.362
CGGACTCC	0.475
GCCGGAGC	0.284
ATATAGAT	0.272
GAATAGGC	-0.0173
ACTTGGGG	-0.203
ACCCGCCT	-0.184
CGATTCCC	-0.0189
CGACGCTA	-0.089
CATCCGAA	0.151
CTGGATTA	0.0735
CTGAATTC	-0.102
CAAAATAA	0.201
GAACGGAA	0.166
AGTGAACA	0.0388
CACTAACG	-0.17
AGCATTGA	-0.0961
CACGGAGC	0.354
ATGTCCGG	0.451
CACTTTGC	0.0519
GACGGAGA	0.277
GTCCGATA	0.362
AGAGTAAG	0.016
AGCCGGAT	0.125

Sequence	PBM E-score
CTAACCTA	0.0178
GACTCGCA	-0.0641
CGTCGGAC	0.247
GACTCCTC	0.0705
ACAACGGG	0.0387
GAGTCCGC	0.282
TCCGAAGA	0.39
AATTATTG	0.173
GTACAAAC	0.0652
CAGAGAAG	-0.0543
ATGGTGTC	-0.14
ATCACGGC	0.0173
CGCCCGAA	-0.101
CACTCCGA	0.471
ACTCACAG	0.0594
GAGGAGTA	-0.0389
ACCGTGAA	0.00123
CAATTCCC	0.072
ATAATATA	0.301
CAGTCGAG	-0.103
TAATAATA	0.282
AGCCCGGA	0.341
ATAACGGG	0.0139
GCACCGGC	-0.0791
TGAATACA	0.241

Sequence	PBM E-score
CAAACTAA	0.276
ATCTGGTG	-0.015
GAGGACTA	0.0368
ATTACGGG	-0.0151
ATTACTTA	0.327
TCTCGGAA	0.215
AGCCGGAG	0.371
GATAATTA	0.216
TACCACCA	0.0245
TGTTTAAA	0.111
ACTCCCTG	-0.173
GCGATCCA	-0.121
TGATAAAA	0.283
ATAAAATA	0.323
CAATATCA	0.188
CATATATA	0.299
AGTCTCTG	-0.12
AACCCGTA	-0.0786
CAAACTCA	0.0357
CTAATATA	0.225
AAACAAAC	0.165
AATATTAA	0.263
ACTCGGCT	-0.079
AACTACAT	0.141
AGTTAGCC	0.177

Sequence	PBM E-score
GGCTGGAC	-0.278
ACCAACAA	0.299
TTAATTAA	0.0737
CGACTTTA	0.166
GACTCCGC	0.429
AGCAGGTC	-0.176
CTAATAAA	0.197
ATCCGAAT	0.32
TACTTACA	0.115
CGACAGCA	-0.0542
GATTCGGC	0.0544
AATGGCAA	0.0477
CGGACTAC	0.464
TGGATAAA	0.263
ATAAAAAT	0.252
AGTCCCAG	-0.199
AGACCGCA	-0.0648
ATTTTAAA	0.307
ACCAAACT	-0.0181
GCTCCCAC	-0.109
CGTACGAG	-0.098
GTATATAC	0.316
CTCCGCTC	0.295
GGTCCGCA	0.241
AAATATAA	0.273

Sequence	PBM E-score
ATGCAATC	0.102
GTCGTTGA	-0.0946
CAGTTTTA	0.0952
CCTAACCA	0.0768
CGGAGAGC	0.109
AGACTCAA	-0.0327
GTTGGTGA	-0.0399
AACAGAAT	0.0169
AGAACCAT	0.12
CATATTGG	0.112
ACAGTCCC	-0.2
ACGCGGAG	0.362
GCTTCGCA	-0.197
GTAATTTA	0.221
AAGACTTC	-0.196
GGAGTTTA	0.396
ACAAATAG	0.113
TCAGGAGA	0.0262
AACCCTAC	-0.287
AAATGATA	0.337
GGCCAGCA	-0.168
GCGGAGGA	-0.161
CCCGTAGA	-0.245
GGAAAGAC	-0.0333
GATCGGAC	0.367

Sequence	PBM E-score
CTCGCCAG	-0.204
CATCGGAC	0.37
AAATATAT	0.365
ACATATAT	0.266
CGACGGGC	-0.197
CCATTCGG	0.00649
TACTGAGA	-0.055
GGATTTCA	0.117
AACTTACT	0.0273
CGTGACCC	-0.111
CTAACGGC	0.0477
GCTCTACA	-0.121
ATTACGGC	-0.0212
CTCCGGAG	0.487
CCTCCGAC	0.0212
TCGGCCGA	0.323
AAAATCGC	0.159
ACTCCGCT	0.452
ATCAAGAT	0.158
ATAAATAC	0.275
CCAAGACC	-0.261
CGGAATTC	0.323
ACGGACAT	0.404
AATAATAA	0.304
CACGGAGG	0.0312

Sequence	PBM E-score
AGCAATTG	0.175
CCGGCCGA	0.0979
CGGTTTTC	0.176
TCATTAAA	0.315
ACCCCGAA	0.332
ATTCCGCG	0.18
CCCCGGCG	-0.00882
ATACGAGA	-0.0254
CATGTCCG	0.382
AACTCCGC	0.492
CTGCTATC	0.134
GACGGTCA	-0.253
ATTGCAAT	0.0774
CTGCCCAG	-0.222
CAAACAAA	0.161
CCAGGATC	-0.201
CTCCGGTA	0.413
AGAGCGCG	-0.155
CTCAAGCC	-0.126
CGTACTAC	0.0559
CGACGGAA	0.116
GATTGAAA	0.303
AAAGTCAG	0.00828
TCCGAGGA	0.34
GTGCCGAA	0.0728

Sequence	PBM E-score
ATCGGAAA	0.302
AGGTCCGA	0.457
AATGTGCT	0.0947
AGAGAGCG	-0.0777
CCGCGACC	-0.177
CTCTTAAA	0.302
GGCCGGCC	-0.0421
GCAACTCA	0.0595
GACCCCGA	0.0897
AAGGCTAA	0.0404
AGAACTCG	-0.03
ACCGGAAT	0.204
CATCTAAG	-0.107
GAATATTA	0.255
AGGACTCC	0.129
ATACAATC	0.236
AATACGGA	0.286
CGTCCGAA	0.125
AAAGTTTA	0.203
AAAGTGAA	0.191
AAGGGATG	-0.0899
ACGCATCA	-0.0138
CGTAAGAC	-0.071
ACGCGTCG	0.174
GCAGAGGA	-0.102

Sequence	PBM E-score
CAGTTGGG	-0.207
CTATTAAA	0.0826
CTACGGAC	0.169
CGGAGCGA	0.325
CTAGCGGA	0.0881
ATTCCGGC	0.177
AAAGCTCC	0.0815
GAGTCCAC	-0.108
ACAAGTCC	0.374
AAAGTTCT	0.149
CAATATAA	0.308
TAACTGCA	0.0867
CTCCGAGA	0.459
AACCGAAT	0.099
CATCTCCG	0.478
CTAATTTC	0.299
AATTGACC	0.0635
GGAAAATA	0.226
AGCCCGGC	0.00111
ACTACTCC	0.226
CCCGGAAA	0.234
CCTCCCTA	-0.367
GTATACAC	-0.0284
CACGGAAA	0.188
AGGCTCCC	-0.0884

Sequence	PBM E-score
GTTGTTGA	0.0996
ATTAATGA	0.267
CTTCCGGC	0.0877
CTCCGTGA	0.407
AAGCTCCC	-0.156
ACATTGGC	-0.21
ATCGGACC	0.353
ATTCTATA	0.16
GAACGTGC	-0.234
CCCTACCG	-0.233
CTCTCCGC	0.18
CGGGGCTC	0.0261
GTCTATCA	0.101
CCGGGTTC	-0.0363
CCGTTCTC	0.0465
AAATAAAG	0.224
ATTCCGAC	0.219
CGAGAGCC	-0.161
TCTCTGAA	-0.135
